Compound activity: PubChem BioAssay, several laboratories
Hits are enriched below; roughly 5.1% of the tested compounds scored in any of these assays.
ROMK mod – ROMK potassium channel modulators, primary screen, cell-based, thallium flux, MLSMR library; B-score at 10 µM; Tet-inducible ROMK, thallium flux fluorescence; actives lie on both sides; 2% of 130,000 active;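 active means signal ratio slope over the read window, or its plate-corrected B-score, at least 3 SD from the plate mean, either direction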;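 further: B-score of the F/F0 ratio slope over 7 to 12 s after thallium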
KCC2 mod – KCC2 cotransporter modulators, thallium flux, primary screen, cell-based, HEK293 KCC2, FluoZin-2 fluorescence, MLSMR; Solute carrier family 12 member 5 (Homo sapiens), Q9H2X9; AID 1456, 2008; KCC2 cells, thallium flux FluoZin-2 fluorescence; 2.2% of 190,000 active; B-score of Tl+ flux slope (higher = more flux/activation; lower = inhibition) at 10 µM;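 active means thallium flux slope and its plate-corrected score both differing from the plate sample mean at a set confidence after two filtering rounds, in either direction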;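 further: slope of fluorescence scaled to starting intensity during 10 to 20 s after thallium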
Target sequence (Q9H2X9 whole entry, looked up): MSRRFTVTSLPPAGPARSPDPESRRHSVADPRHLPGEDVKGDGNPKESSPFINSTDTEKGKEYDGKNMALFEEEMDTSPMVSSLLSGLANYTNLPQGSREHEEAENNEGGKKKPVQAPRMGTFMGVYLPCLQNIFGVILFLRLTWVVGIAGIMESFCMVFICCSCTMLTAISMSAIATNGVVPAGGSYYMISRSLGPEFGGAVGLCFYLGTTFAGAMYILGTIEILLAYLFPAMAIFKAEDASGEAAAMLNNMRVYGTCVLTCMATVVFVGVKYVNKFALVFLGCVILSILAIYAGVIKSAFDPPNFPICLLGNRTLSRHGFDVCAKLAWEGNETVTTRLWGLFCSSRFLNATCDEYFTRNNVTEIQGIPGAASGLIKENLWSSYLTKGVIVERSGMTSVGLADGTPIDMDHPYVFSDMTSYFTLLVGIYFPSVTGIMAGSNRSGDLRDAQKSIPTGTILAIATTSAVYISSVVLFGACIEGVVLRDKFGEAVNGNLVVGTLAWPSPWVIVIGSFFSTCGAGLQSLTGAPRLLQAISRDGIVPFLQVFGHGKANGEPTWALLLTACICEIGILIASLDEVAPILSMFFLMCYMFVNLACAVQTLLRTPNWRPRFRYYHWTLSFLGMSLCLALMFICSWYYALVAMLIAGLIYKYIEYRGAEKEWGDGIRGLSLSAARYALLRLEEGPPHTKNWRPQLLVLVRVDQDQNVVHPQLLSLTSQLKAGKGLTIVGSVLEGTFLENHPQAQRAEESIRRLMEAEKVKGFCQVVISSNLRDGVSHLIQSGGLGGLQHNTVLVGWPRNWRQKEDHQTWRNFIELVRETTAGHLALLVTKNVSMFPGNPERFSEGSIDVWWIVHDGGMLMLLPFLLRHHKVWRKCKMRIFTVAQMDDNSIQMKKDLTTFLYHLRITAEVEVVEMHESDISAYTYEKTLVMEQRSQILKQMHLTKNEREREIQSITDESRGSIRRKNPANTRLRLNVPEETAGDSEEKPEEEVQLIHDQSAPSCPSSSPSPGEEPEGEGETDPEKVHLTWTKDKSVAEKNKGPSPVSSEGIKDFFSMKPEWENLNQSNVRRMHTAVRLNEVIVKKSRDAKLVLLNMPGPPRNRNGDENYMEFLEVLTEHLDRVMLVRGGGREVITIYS
RAM network inh – inhibitors of the yeast RAM network, primary screen, dse1pr::URA3 reporter, 5-FOA selection | S. cerevisiae dse1pr::URA3 reporter, 5-FOA growth OD615, 2 d; analog-sensitive cbk1-as2 kinase mutant strain | inhibition, % at 50 µM | 1.8% of 190,000 active | AID 868, 2007;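 active means inhibition above a set limit, 3 SD over mean compound inhibition, cut at about 8.4% in these data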;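 further: 0% = DMSO-only wells with no growth and 100% = 10 µM 1-NA-PP1 full growth; inhibition rescues growth on 5-FOA so higher OD means more RAM inhibition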
S1P4 antag – S1P4 receptor antagonists, primary screen, cell-based. AID 1510, 2009. 0.26% of 220,000 active. inhibition, % at 4.98 µM. S1P4-expressing cells, antagonist mode, reporter read-out; in the data active means inhibition above about 29%;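 further: 0% = wells stimulated with agonist and 100% = vehicle wells without agonist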
S1P4 ag – S1P4 receptor agonists, primary screen, cell-based; activation, % at 4.98 µM; Sphingosine 1-phosphate receptor 4 (Homo sapiens), O95977; 0.35% of 220,000 active; S1P4-expressing cell line, agonist reporter assay; in the data active means activation above about 11%;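 further: 0% = DMSO vehicle and 100% = reference agonist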
S1P3 antagonist – S1P3 receptor antagonists, primary screen, cell-based; Sphingosine 1-phosphate receptor 3 (Homo sapiens), Q99500; inhibition, % at 4.98 µM; CHO S1P3 NFAT-BLA reporter, FRET fluorescence, antagonist mode; 0.27% of 170,000 active;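 active means inhibition above the plate cutoff, the mean inhibition of test wells on that plate plus 3 SD, cut at about 28% in these data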;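 further: cells challenged with S1P at its EC80 of 0.8 µM; blue over green emission ratio from cleaved BLA substrate after 4 h stimulation; 0% = S1P-stimulated wells and 100% = unstimulated DMSO-only wells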
* hit, by the source's call; i = inactive; · = no result given.

SMILES | ROMK mod | KCC2 mod | RAM network inh | S1P4 antag | S1P4 ag | S1P3 antagonist
Cc1ccc(-c2csc3nc[nH]c(=S)c23)cc1C | · | 43* | 1 | -17 | 0 | 11
COc1cnc(-c2ccccc2)nc1Oc1ccc(C(C)(C)C)cc1 | · | -0.42 | 11* | -21 | -1 | ·
Cc1nn(-c2ccc(C(=O)O)cc2)c2c1C(=O)CC(C)(C)C2 | · | 0.088 | · | -21 | 2 | -1
O=C(c1ccc(Br)cc1)c1sc(N2CCOCC2)nc1-c1ccccc1 | 0.18 | 0.5 | 9.4* | 1 | 1 | -10
CCOC(=O)C1CCN(c2nc(N)c3c(N)nc(SCC(=O)O)cc3c2C#N)CC1 | · | 0.18 | · | -1 | 0 | -12
COc1ccc(Nc2nnc(SCC(=O)Nc3ccc4[nH]c(=O)[nH]c4c3)s2)cc1 | 0.32 | -0.9 | 10* | -2 | 1 | -29
O=C(NC(=S)N1CCCCC1)c1cccs1 | 0.9 | 0.56 | 0 | 0 | -2 | 3
COc1ccc(CCN2C(=O)NC(NC(=O)CCc3ccccc3)(C(F)(F)F)C2=O)cc1OC (centres undefined) | · | -0.16 | 1 | -18 | 0 | -18
Cc1cccc(NC(=S)NCC(C)CSc2ccc(Cl)cc2)c1 (centres undefined) | 0.73 | -2.3 | 8.9* | -3 | -1 | -8
O=C(C1=C[C@@H](c2coc3ccccc3c2=O)C[C@@H](OCc2ccc(CO)cc2)O1)N1CCN(Cc2ccccc2)CC1 | · | -3.3* | -1 | 4 | -2 | -15
CNC(=S)N(CCc1ccccc1)Cc1cc2cc(OC)c(OC)cc2[nH]c1=O | -0.12 | 0.18 | 1 | -14 | -1 | 3
CC(C)CC(=O)NC(=S)Nc1ccccc1F | -0.58 | -0.64 | 0 | -14 | 3 | ·
Cn1ccs/c1=N\C(=O)Nc1cccc(Cl)c1 | 0.7 | · | 0 | -24 | 3 | 1
Cc1cc2cc(C(c3nnnn3C(C)(C)C)N(Cc3ccco3)CC3CCCO3)c(=O)[nH]c2cc1C (centres undefined) | · | -0.018 | 6 | -12 | -1 | ·
CC(C)(C)c1ccccc1NC(=O)c1c(O)c2cccc3c2n(c1=O)CC3 | 0.71 | 0.3 | 2 | -1 | 0 | -16
O=[N+]([O-])c1cc(-n2cnnn2)ccc1N1CCC(Cc2ccccc2)CC1 | · | -0.85 | 8.9* | 1 | -3 | ·
COc1ccc(C)cc1NC(=O)C(=O)NNC(=O)c1ccco1 | · | 21* | 2 | -23 | 3 | ·
O=S(=O)(NCCc1ccccc1)c1ccc(Cl)nc1 | -0.11 | -0.58 | 1 | -19 | 2 | -10
CCSc1nc(C2CC2)cc(-c2cccs2)c1C#N | 0.22 | · | 2 | 1 | 2 | ·
C/C(=N\NC(=S)NC(C)C)c1ccc(Cl)s1 | · | 24* | -1 | 2 | -1 | 8
COC(=O)Cn1c(SCc2ccccc2)nc2ccccc21 | -1.3 | -1.1 | 1 | 4 | -1 | ·
O=C(C1=C[C@@H](c2coc3ccccc3c2=O)C[C@@H](OCCCCO)O1)N1CCN(Cc2ccc3c(c2)OCO3)CC1 | · | 0.2 | -1 | 11 | 0 | -9
CC1CCN(S(=O)(=O)c2cccc(C(=O)NNC(=O)c3ccco3)c2)CC1 | · | 1.7 | · | 5 | 2 | -4
CCOC(=O)CCSCC(=O)N1N=C(c2cccs2)CC1c1ccc(C)cc1 (centres undefined) | · | -0.98 | 9.3* | -10 | 0 | 2
COc1ccc(C2=Nn3c(nnc3-c3ccccc3OC)SC2)cc1OC | · | -1.5 | -1 | 6 | -3 | 54*
SMILES | ROMK mod | KCC2 mod | RAM network inh | S1P4 antag | S1P4 ag | S1P3 antagonist
Clc1ccc(CSc2cc3c(nn2)-c2ccccc2CC3)cc1Cl | · | · | 10* | 0 | 0 | ·
Cc1cc(C)c(N2CCN(S(=O)(=O)N3CCCCCC3)CC2)c(C)c1 | · | 0.5 | 11* | 6 | 2 | -7
CCc1cc2c(SCC(=O)O)ncnc2s1 | · | · | 2 | -30 | 2 | -20
Cc1ccccc1OC1C(=O)N(Cc2ccc3c(c2)OCO3)C1c1sccc1C (centres undefined) | · | · | 10* | -3 | -2 | ·
CCN1CCN(c2ncnc3c2cnn3-c2ccccc2)CC1 | · | 0.42 | 3 | 0 | 0 | 90*
Cc1nn(-c2ccccc2)c2c1C1(C(=O)N(C)c3ccccc31)C(C#N)=C(N)O2 (centres undefined) | · | -0.91 | 9.8* | 18 | -4 | -36
Cc1ccc(Nc2nc(N)[nH]c(=O)c2N=O)cc1 | -0.29 | -1.8 | · | 3 | 0 | -15
CCOC(=O)/C(C#N)=C\c1ccc(OCC(=O)Nc2ccc(C)cc2C)c(OC)c1 | · | · | 4 | -12 | 0 | ·
CCN(CC)c1cnn(C/C(=N\OC)c2ccc(Cl)cc2)c(=O)c1Br | · | -3.7* | 2 | 3 | 2 | ·
O=C1Nc2ccccc2/C1=C/c1cccnc1 | -1.8 | 0.67 | 0 | 11 | -1 | -39
Cc1ccc(C)c(SCC(=O)NC(=O)NCc2ccccc2)c1 | -0.33 | 0.022 | 11* | -6 | 1 | -12
COc1cc(NC2=CC(=O)CC(C)(C)C2)cc(OC)c1OC | 1.3 | -0.78 | 0 | -5 | 3 | ·
N#C/C(=C\c1ccc(F)cc1F)S(=O)(=O)c1ccccn1 | · | 0.12 | · | -9 | 2 | -2
Clc1ccc(CNc2ccccc2NCc2ccc(Cl)nc2)cn1 | -0.028 | 0.77 | 0 | 5 | 4 | 7
CCNc1nn2ccccc2c1/C=C(\C#N)C(=O)OCC | · | -1.8 | · | -8 | 0 | 1
C/C(=N\NC(=O)c1csc(C)c1C)c1ccc(Cl)s1 | -0.046 | 22* | 2 | 2 | 0 | ·
CCOc1ccc(-c2nc(-c3ccc(OC)cc3)no2)cc1OCC | · | 0.14 | 9.1* | -5 | 1 | -20
CN(C)c1ccc(/C=C/c2cc[n+]([O-])cc2)cc1 | · | i | 0 | 18 | 0 | -10
Cc1ccc(Oc2ccc(-c3nc(N)nc(N)n3)cc2)cc1C | -0.016 | 0.05 | 7 | -7 | -1 | ·
Cc1cc(C2=NNC(=NCCc3ccccc3)SC2)c(C)n1-c1c(C)n(C)n(-c2ccccc2)c1=O | · | -1.3 | · | -28 | 0 | -7
COc1ccc(N(C(=O)c2ccco2)S(=O)(=O)c2cccs2)cc1 | 0.047 | -2.8* | 1 | -27 | 2 | -24
CCOC(=O)c1sc(NC(=O)CSc2nnc(Cc3ccccc3)o2)c(C(=O)OCC)c1C | -0.74 | -1.1 | 8.9* | -19 | -1 | ·
